Experimental data: PubChem BioAssay (EPA / NIEHS)
A structure can be active in one record and inactive in another. The source made the active and inactive calls. The calls were made as follows: active = hit-call score of the fitted dose curve at least 0.9, where 1 is the maximum; inactive = score below 0.9.

Experiment: ATG_PPRE_CIS: Attagene CIS-FACTORIAL HepG2 Assay for human Peroxisome Proliferator-activated Response Element (PPRE) (AID 2282958)
Settings: HepG2 PPRE cis-element reporter, Attagene transcription factor profiling; actives raise or lower the signal
Procedure: ATG_CIS is a cell-based, multiplexed-readout assay that uses HepG2, a human liver cell line, with measurements taken at 24 hours after chemical dosing in a 24-well plate.ATG_PPRE_CIS is one of 52 assay component(s) measured or calculated from the ATG_CIS assay. It is designed to make measurements of mRNA induction, a form of inducible reporter, as detected with fluorescence intensity signals by Reverse transcription polymerase chain reaction (RT-PCR) and Capillary electrophoresis technology.Data from the assay component ATG_PPRE_CIS was analyzed into 1 assay endpoint. This assay endpoint, ATG_PPRE_CIS, was analyzed with bidirectional fitting relative to DMSO as the negative control and baseline of activity. Using a type of inducible reporter, measures of mRNA for gain or loss-of-signal activity can be used to understand the reporter gene at the transcription factor-level as they relate to the gene PPARA and PPARD and PPARG. Furthermore, this assay endpoint can be referred to as a primary readout, because this assay has produced multiple assay endpoints where this one serves a reporter gene function. To generalize the intended target to other relatable targets, this assay endpoint is annotated to the nuclear receptor intended target family, where the subfamily is non-steroidal.
Human liver HepG2 cells are transiently transfected with multiple reporter transcription units (MRTUs) in 6-well plates using FuGene 6 reagent (Roche; 3 ml FuGene/1 mg DNA). The MRTU constructs are regulated by a cis-regulating element (promoter). […] A major difference between the CIS and TRANS system is that in CIS activities of endogenous TFs are measured, whereas the TRANS assay evaluates changes in activities of exogenous, chimeric NR-Gal4 proteins. […] At the end of 24 hour incubation, total RNA was isolated using TriZol reagent (Invitrogen). The isolated RNA is then reverse-transcribed using oligo(dT) primer and Mo-MLV reverse transcriptase (Invitrogen) with DNAse I (Ambion) treatment for 30 min. The one-tenth of the produced cDNA was amplified by PCR using Taq DNA polymerase (Invitrogen) and two reporter sequence-specific primers. The PCR products were fluorescently labeled by primer extension with 6-arboxyfluorescein (6-FAM) 5'-labeled reporter sequence-specific primer (2 min at 95 C, 20 s at 68 C and 10 min at 72 C) and these products were digested with 5U of HpaI (New England Biolabs) for 2h at 37 C. The fragments were purified using Qiaquick PCR columns (Qiagen), analyzed on an ABI 3130xL genetic analyzer (Applied Biosystems) with peak positions identified by using a set of X-rhodamine (ROX)-labeled MapMarker1000 molecular weight standards (BioVentures). The raw capillary electrophoresis data was processed using Attagraph software (Attagene).

Compound | outcome | AC50
COc1cc(OC)nc(NC(=O)NS(=O)(=O)c2ncccc2C(=O)N(C)C)n1 | inactive | 
O=C(CCl)CCl | inactive | 
COP(=S)(OC)Oc1c(Cl)cc(C)cc1Cl | inactive | 
CC(=O)c1cc(C(C)(C)C)cc2c1CCC2(C)C |  | 29.4 µM (active)
ClC(Cl)=C(Cl)C(Cl)=C(Cl)Cl | inactive | 
COC[C@H](C)N(C(=O)CCl)c1c(C)csc1C | inactive | 
NNC(=S)NN | inactive | 
CCCCOCCOC(C)=O | inactive | 
CCN(CC)C(=O)Cl | inactive | 
CC(=[OH+])/C=C(/C)[O-].CC(=[OH+])/C=C(/C)[O-].CC(=[OH+])/C=C(/C)[O-].[Al] | inactive | 
c1cc[c]([Hg][c]2ccccc2)cc1 | inactive | 
Cc1ccccc1C(=O)Nc1cccc(OC(C)C)c1 | inactive | 
CNC | inactive | 
Oc1ccc(-c2ccccc2)cc1 | inactive | 
COP(=S)(OC)Oc1ccc(Sc2ccc(OP(=S)(OC)OC)cc2)cc1 | inactive | 
CCCCCCCCCl | inactive | 
CCOP(=S)(OCC)Oc1nc(Cl)c(Cl)cc1Cl | inactive | 
C1CCC(NC2CCCCC2)CC1 | inactive | 
CCC[CH2][Sn]([CH2]CCC)([CH2]CCC)[O]C(=O)c1ccccc1 |  | 0.0115 µM (active)

Compound | outcome | AC50
O=C1C2(Cl)C3(Cl)C4(Cl)C(Cl)(Cl)C5(Cl)C3(Cl)C1(Cl)C5(Cl)C24Cl (stereo not given) | inactive | 14 µM (active)
O=C(O)C(Cl)(Cl)Cl | inactive | 
CC(=O)[O][Hg][c]1ccccc1 | inactive | 
C[C@H]1O[C@@H](O[C@H]2[C@@H](O)C[C@H](O[C@H]3[C@@H](O)C[C@H](O[C@H]4CC[C@@]5(C)[C@H](CC[C@@H]6[C@@H]5CC[C@]5(C)[C@@H](C7=CC(=O)OC7)CC[C@]65O)C4)O[C@@H]3C)O[C@@H]2C)C[C@H](O)[C@@H]1O | inactive | 
CCSC(C)CC1CC(=O)C(C(CC)=NOC/C=C/Cl)=C(O)C1 (stereo not given) | inactive | 
C=C(C)C(=O)[O][Sn]([CH2]CCC)([CH2]CCC)[CH2]CCC |  | 0.0903 µM (active)
CCOP(=S)(OCC)SCCS(=O)(=O)CC | inactive | 
ClC1(Cl)C2(Cl)C3(Cl)C4(Cl)C(Cl)(Cl)C5(Cl)C3(Cl)C1(Cl)C5(Cl)C24Cl (stereo not given) | inactive | 
O=c1[nH]c(=O)[nH]c(=O)[nH]1 | inactive | 
O=C(O)C(F)(F)C(F)(F)C(F)(F)C(F)(F)C(F)(F)C(F)(F)F | inactive | 63.7 µM (active)
Nc1ccc(Cl)cc1C(=O)c1ccccc1 | inactive | 
Cc1cc(=O)[nH]o1 | inactive | 
Nc1cccc2ccccc12 | inactive | 
Cn1sc(Cl)cc1=O |  | 100 µM (active)
C=CC(=O)N(C)C | inactive | 
COC(=O)Cc1ccccc1 | inactive | 
N#CCc1ccc(Cl)cc1 | inactive | 
CCC(=O)C(CC(C)N(C)C)(c1ccccc1)c1ccccc1 (stereo not given) | inactive | 
C[C@H]1CCCC(=O)CCC/C=C/c2cc(O)cc(O)c2C(=O)O1 | inactive | 
